In PubChem BioAssay (Tox21) one finds Potency and activity change, negative = cytotoxicity data, which are given here for 40 compounds.

Values joined by “and” are separate entries in the source; they are usually repeats but may differ in a detail not shown here. Equal values may be shown once. Inconclusive results are not listed. Where a call stands in place of a potency, no number is given. A structure can be active in one record and inactive in another. Active and inactive are the calls of the source. Calls follow the shape of the full dose curve.
Potency is read from the fitted curve at half-maximal effect.

The experiment can be described thus: qHTS assay to identify small molecule agonists of the hypoxia (HIF-1) signaling pathway - cell viability counter screen (AID 1224844). Also: nearly all actives have a fitted effect of over 50% in size. The following applies: HRE-bla ME-180 viability, CellTiter-Glo luminescence, 17 h; series mostly up to 76.8 µM. An excerpt:
National Center for Advancing Translational Sciences [NCATS]
NIH Chemical Genomics Center [NCGC]
U.S. Environmental Protection Agency [EPA]
National Institutes of Environmental Health Sciences [NIEHS]
National Toxicology Program [NTP]
U.S. Food and Drug Administration [FDA]
Hypoxia-inducible factor-1 (HIF-1) is the major hypoxia-regulated transcription factor that controls cellular responses to low oxygen concentration. HIF-1 is composed of two subunits: hypoxia responsive HIF-1-alpha and constitutively expressed HIF-1-beta, which is also known as aryl hydrocarbon receptor nuclear translocator. During hypoxic conditions, HIF-1-alpha heterodimerizes with HIF-1-beta and translocates into the nucleus where the HIF-1 complex binds to the hypoxia-response element (HRE) and activates expression of target genes such as VEGF (vascular endothelial growth factor). The HIF-1 pathway is essential to normal growth and development, and is involved in the pathophysiology of cancer, inflammation, and ischemia.
Using a beta-lactamase reporter-gene under control of the hypoxia response element, a cell-based assay [CellSensor(TM) HRE-bla ME-180 from Life Technologies, Carlsbad, CA] was used to measure hypoxia-induced signaling. Tox21 10K library compounds were measured for their ability to induce the reporter gene activity. The cytotoxicity of the Tox21 compound library against HRE-bla ME-180 cell line was tested in parallel by measuring cell viability using CellTiter-Glo assay (Promega, Madison, WI) in the same assay wells.
Tox21 Assay Protocol Summary:
HRE-bla ME-180 cells were dispensed at 2,000 cells per well in 6 uL of assay medium containing 0.5% dialyzed FBS into black wall/clear-bottom 1536-well plates using a Multidrop Combi (Thermo Scientific, Waltham, MA) dispenser. After the assay plates were incubated at 37C and 5% CO2 for 5 hrs, 23 nL of compounds dissolved in DMSO, positive controls or DMSO only was transferred to each well of the assay plate using a Pintool station (Kalypsys, San Diego, CA). The assay plates were incubated at 37C and 5% CO2 for 17 hrs. One uL of LiveBLAzerTM B/G FRET substrate (CCF4-AM) (Life Technologies) was added to each well using a Flying Reagent Dispenser (FRD, Aurora Discovery, San Diego, CA). After 2 hr incubation at room temperature, fluorescence intensity (405 nm excitation, 460 nm and 530 nm emissions) was measured using an Envision plate reader (PerkinElmer, Shelton, CT). For cytotoxicity, 4 ul/well of CellTiter-Glo reagent was added into the assay plates using an FRD. After 30 min incubation at room temperature, the luminescence intensity was measured using a ViewLux plate reader (PerkinElmer).
As to `CN`, the Potency result is “inactive”.

On to `CN1C(=O)[C@@H](NC(=O)c2cc3ccccc3[nH]2)N=C(c2ccccc2)c2ccccc21`, for which the Potency result was “inactive”.

Consider `O=C1C2(Cl)C3(Cl)C4(Cl)C(Cl)(Cl)C5(Cl)C3(Cl)C1(Cl)C5(Cl)C24Cl` (stereo not given), for which the Potency was 21.5 µM (active).

In the case of `Oc1cc(Cl)cc(Cl)c1`, the Potency result was “inactive”.

As for `CCC(C)Nc1c([N+](=O)[O-])cc(C(C)(C)C)cc1[N+](=O)[O-]` (stereo not given), the Potency result was “inactive”.

With `Cc1ccc2cc3c(ccc4ccccc43)c3c2c1CC3`, the Potency entry was “inactive”.

As for `ClCBr`, the Potency entry was “inactive”.

As to `CCCCCON=O`, the Potency entry was “inactive”.

Regarding `COc1ccc(Cc2nccc3cc(OC)c(OC)cc23)cc1OC`, the Potency result is “inactive”.

With `[O]=[Cr](=[O])([OH])[O][Cr](=[O])(=[O])[OH]`, the Potency was 2.78 µM (active) and 12.3 µM (active).

`c1cc[n+]2c(c1)-c1cccc[n+]1CC2`: the Potency entry is “inactive”.

In the case of `N#Cc1c2ccccc2cc2ccccc12`, the Potency result is “inactive”.

Regarding `CC(=O)O.CC(=O)O.CC(=O)O.CC(=O)O.CC(=O)O.CC(=O)O.CC(=O)O.O.O.[Cr].[Cr].[Cr]`, the Potency result was “inactive”.

Take `COC(=O)C(C)N(C(=O)c1ccco1)c1c(C)cccc1C` (stereo not given): the Potency result was “inactive”.

Turning to `CCC1COC(Cn2cncn2)(c2ccc(Cl)cc2Cl)O1` (stereo not given), the Potency result was “inactive”.

In the case of `COP(=S)(NC(C)C)Oc1ccc(C)cc1[N+](=O)[O-]` (stereo not given), the Potency entry is “inactive”.

On to `CC(C)C(Nc1ccc(C(F)(F)F)cc1Cl)C(=O)OC(C#N)c1cccc(Oc2ccccc2)c1` (stereo not given), for which the Potency result was “inactive”.

Turning to `Cc1cnc2c(C(=O)O)c(Cl)ccc2c1`, the Potency result is “inactive”.

As to `O=C(NC(=O)c1c(F)cccc1F)Nc1ccc(Oc2ccc(C(F)(F)F)cc2Cl)cc1F`, the Potency entry was “inactive”.

Take `CC(C)=CC1C(C(=O)OC(C#N)c2cccc(Oc3ccccc3)c2)C1(C)C` (stereo not given): the Potency entry was “inactive”.

As to `CC1CCCC1`, the Potency entry is “inactive”.

With `CCC[CH2][Sn]([CH2]CCC)([O]C(C)=O)[O]C(C)=O`, the Potency is 0.986 µM (active).

On to `Cc1cc2c3c(c1)C(c1ccccc1)=N[C@@H](NC(=O)c1ccncc1)C(=O)N3CC2`, for which the Potency entry is “inactive”.

In the case of `N#CSCc1ccccc1`, the Potency entry is “inactive”.

As to `CSC(C)(C)/C=N/O`, the Potency entry is “inactive”.

Take `CC#C[C@]1(O)CC[C@H]2[C@@H]3C[C@H](C)C4=CC(=O)CC[C@]4(C)[C@H]3CC[C@@]21C`: the Potency result was “inactive”.

`C#CCO`: the Potency result is “inactive”.

For the compound `CC(=O)[O-].CC(=O)[O-].CC(=O)[O-].[Sb+3]`, the activity change, negative = cytotoxicity is -10.5% [at 2.72 µM] (inactive).

For the compound `O=[N+]([O-])[O-].[Tl+]`, the Potency result is “inactive”.

`CCCCCCCCCCCCCCn1cc[n+](C)c1`: the Potency is 24.6 µM (active) and 43.2 µM (active) and inactive.

With `CCCCC/C=C\C/C=C\C/C=C\C/C=C\CCCC(=O)NCC(=O)O`, the Potency result is “inactive”.

`COc1cnc(OC)n2nc(NS(=O)(=O)c3c(OCC(F)F)cccc3C(F)(F)F)nc12`: the Potency entry was “inactive”.

For the compound `N#Cc1sc2c(=O)c3ccccc3c(=O)c=2sc1C#N`, the Potency is 4.9 µM (active).

Take `O=[N+]([O-])c1ccccc1-c1ccccc1`: the Potency entry was “inactive”.

In the case of `O=C(N[C@@H]1N=C(c2ccccc2F)c2cccc3c2N(CC3)C1=O)c1cc2ccccc2[nH]1`, the Potency result is “inactive”.

For `CCOP(=S)(NC(C)C)Oc1ccccc1C(=O)OC(C)C` (stereo not given), the Potency was 6.16 µM (active).

As for `C=CCOC(=O)c1ccccc1N`, the Potency result is “inactive”.

For the compound `CC(Cc1ccc(OCC(=O)O)cc1)NCC(O)c1csc(C(F)(F)F)n1` (stereo not given), the Potency entry is “inactive”.

Consider `BrCCCBr`, for which the Potency result was “inactive”.

In the case of `Brc1cccc(-c2ccccc2)c1`, the Potency result is “inactive”.
